Test results from PubChem BioAssay (Tox21).
Inconclusive results are not listed. Active and inactive are the calls of the source. Unless noted, the call rests on the fitted dose curve; in most records, active means well fitted curve in the direction sought with a large enough effect in the repeat runs; inconclusive means weak or mixed curves; inactive means no such curve, though single readings can be large; an effect the other way counts as inactive or inconclusive.

Legend:
[1] = qHTS assay for small molecule agonists of the p53 signaling pathway (AID 651631; calls by dose curve; further: nearly all actives have a fitted effect of over 15% in size)
Method in brief: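 HCT-116 cells carrying a beta-lactamase reporter under p53 response elements were dosed with compound for 16 h at 37 °C. LiveBLAzer B/G FRET substrate was then added for 2 h at room temperature, and fluorescence intensity was read to detect pathway agonism.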

[2] = qHTS assay for small molecule agonists of the p53 signaling pathway - cell viability (AID 651633; calls by dose curve;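 further: p53RE-bla HCT reporter cells with a stable beta-lactamase p53 reporter; nearly all actives have a fitted effect of over 30% in size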)
Method in brief: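 p53RE-bla cells were treated with compound for 16 hours at 37 C. Cytotoxicity was then measured as CellTiter-Glo luminescence after 30 min at room temperature.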

[3] = qHTS assay for small molecules that induce genotoxicity in human embryonic kidney cells expressing luciferase-tagged ATAD5 - cell viability (AID 651634; calls by dose curve; further: nearly all actives have a fitted effect of over 25% in size)
Method in brief: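 Seeding of 2,000 HEK293T ATAD5-luciferase cells per well preceded pin-tool compound transfer. Plates sat 15.5 hr at 37C under 5% CO2, then fluorescence was read after 30 min with CellTiter-Fluor.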

[4] = qHTS assay for small molecule disruptors of the mitochondrial membrane potential - cell viability (AID 720634; calls by dose curve;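 further: human HepG2 liver cancer cells; nearly all actives have a fitted effect of over 20% in size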)
Method in brief: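 Measuring cytotoxicity alongside mitochondrial potential, the screen quantified ATP by luminescence in HepG2 cells after 1 hr compound incubation and a 30 min room-temperature CellTiter-Glo step.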

[5] = qHTS assay for small molecule disruptors of the mitochondrial membrane potential (AID 720635)
Method in brief: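 HepG2 cells exposed to compound 1 hr at 37C, then Mito-MPS dye 30 min. Ratio read of aggregate (540/590 nm) versus monomer (490/535 nm) fluorescence.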

[6] = qHTS assay to test for compound auto fluorescence at 590 nm (red) in HepG2 cells (AID 720674)
Method in brief: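 Fluorescence at 590 nm emission following 540 nm excitation was recorded from HepG2 wells one hour after compound transfer, with DMSO-only wells as vehicle and Rose Bengal sodium equivalency as the scale.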

[7] = qHTS assay to test for compound auto fluorescence at 535 nm (green) in HepG2 cells (AID 720675)
[8] = qHTS assay to test for compound auto fluorescence at 460 nm (blue) in HEK293 cells (AID 720678)
Method in brief: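 HEK293, 2,000 cells/well, 10% dialyzed FBS; attach 4-5 hr 37C; pin compound or DMSO; o/n 37C/5% CO2; fluorescence 405/460 nm; triamterene-equivalent units.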

[9] = qHTS assay to test for compound auto fluorescence at 590 nm (red) in HEK293 cells (AID 720679)
Method in brief: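 Intensity at 540nm excitation and 590nm emission is reported as Rose Bengal sodium-equivalent autofluorescence. Measurements followed overnight exposure (37C, 5% CO2) of HEK293 cells, 2,000 per well, to 23 nL compound.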

[10] = qHTS assay to test for compound auto fluorescence at 535 nm (green) in HEK293 cells (AID 720680)
[11] = qHTS assay to test for compound auto fluorescence at 460 nm (blue) in HEK293 cell free culture (AID 720681)
Method in brief: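 Compounds were added to cell-free DMEM with 10% FBS and fluorescence read directly. The blue channel used 405 nm excitation and 460 nm emission, with triamterene as the reference fluorophore.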

[12] = qHTS assay to test for compound auto fluorescence at 535 nm (green) in HEK293 cell free culture (AID 720682)
Method in brief: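 Green-label autofluorescence (485 nm excitation, 535 nm emission) measured on compound added to cell-free culture medium (DMEM, 10% FBS). Output is expressed relative to fluorescein.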

[13] = qHTS assay to test for compound auto fluorescence at 590 nm (red) in HEK293 cell free culture (AID 720683)
Method in brief: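 Cell-free wells of DMEM with 10% FBS received compound, and intrinsic fluorescence was read at excitation/emission 540/590 nm. Values expressed as equivalence to Rose Bengal sodium.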

[14] = qHTS assay to test for compound auto fluorescence at 590 nm (red) in HepG2 cell free culture (AID 720684)
Method in brief: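 Compounds are added to culture medium (MEM, 10% FBS) lacking cells, then fluorescence is read at excitation 540 nm, emission 590 nm, with Rose Bengal sodium as the equivalency standard.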

[15] = qHTS assay to test for compound auto fluorescence at 460 nm (blue) in HepG2 cell free culture (AID 720685)
Method in brief: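 Compound (23 nL) or DMSO pinned into cell-free MEM with 10% FBS; blue fluorescence read at 405/460 nm excitation/emission, expressed as auto-fluorescence equivalency to triamterene.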

[16] = qHTS assay to test for compound auto fluorescence at 460 nm (blue) in HepG2 cells (AID 720687)
Method in brief: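 HepG2 cells in MEM with 10% FBS, attached overnight at 37 C, were exposed to compound or DMSO for 1 hr at 37 C, 5% CO2. Blue fluorescence was read at 405/460 nm, with triamterene as reference fluorophore.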

[17] = target: Glucocorticoid receptor (Homo sapiens) (UniProt P04150); test: qHTS assay to identify small molecule agonists of the glucocorticoid receptor (GR) signaling pathway (AID 720691; active means well fitted activation curve with a large enough effect in the signal ratio in the repeat runs, not every such curve was filed as active; the % refers to the signal ratio); conditions: GR-bla HeLa, beta-lactamase reporter ratio, 18 h; activation: at 62.4 µM (top of the series)
Sequence of Glucocorticoid receptor (Homo sapiens) (P04150 whole entry, looked up): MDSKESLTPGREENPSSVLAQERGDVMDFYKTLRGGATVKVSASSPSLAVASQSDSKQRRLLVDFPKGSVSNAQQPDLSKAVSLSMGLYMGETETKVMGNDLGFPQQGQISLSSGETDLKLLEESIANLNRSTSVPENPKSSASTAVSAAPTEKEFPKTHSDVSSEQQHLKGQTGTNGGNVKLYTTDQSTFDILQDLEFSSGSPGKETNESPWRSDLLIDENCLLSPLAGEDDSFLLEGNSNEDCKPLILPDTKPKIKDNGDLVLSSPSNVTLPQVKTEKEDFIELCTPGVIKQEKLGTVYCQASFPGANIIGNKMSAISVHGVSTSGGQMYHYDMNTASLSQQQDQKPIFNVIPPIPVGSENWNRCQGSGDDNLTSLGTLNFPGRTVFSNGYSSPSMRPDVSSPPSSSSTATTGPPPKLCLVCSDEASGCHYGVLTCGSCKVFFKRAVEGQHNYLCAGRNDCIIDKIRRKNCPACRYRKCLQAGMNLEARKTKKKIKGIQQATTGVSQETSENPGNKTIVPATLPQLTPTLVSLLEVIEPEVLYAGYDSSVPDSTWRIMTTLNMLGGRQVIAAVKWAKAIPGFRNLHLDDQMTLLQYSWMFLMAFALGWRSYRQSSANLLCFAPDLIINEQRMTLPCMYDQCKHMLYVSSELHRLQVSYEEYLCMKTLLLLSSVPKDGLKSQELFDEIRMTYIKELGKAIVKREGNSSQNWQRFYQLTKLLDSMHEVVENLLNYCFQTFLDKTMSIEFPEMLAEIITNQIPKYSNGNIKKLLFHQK
Method in brief: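 Reporter read-out: fluorescence intensity following 2 h room-temperature LiveBLAzer B/G FRET substrate loading. Prior step: GR-bla HeLa cells held 4 h, then treated 18 h at 37 C.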

[18] = target: Glucocorticoid receptor (Homo sapiens) (UniProt P04150); test: qHTS assay to identify small molecule antagonists of the glucocorticoid receptor (GR) signaling pathway (AID 720692; active means well fitted inhibition curve with a large enough effect in the signal ratio in the repeat runs, not every such curve was filed as active; the % refers to the signal ratio)
Method in brief: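 Dexamethasone (5 nM final) stimulated a stably integrated GRE-beta-lactamase reporter in HeLa cells during 18 h co-incubation with compounds; signal was quantified as fluorescence intensity of B/G FRET substrate after 2 h.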

[19] = qHTS assay to test for compound auto fluorescence at 535 nm (green) in HepG2 cell free culture (AID 720686)
[20] = qHTS assay for small molecules that induce genotoxicity in human embryonic kidney cells expressing luciferase-tagged ATAD5 (AID 651632); further: nearly all actives have a fitted effect of over 15% in size
Method in brief: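 Reporter cells (HEK293T) express luciferase-tagged ATAD5, a protein that accumulates after DNA damage. Treat 16 hr at 37C/5% CO2, add Amplite, wait 30 min at RT, and read luminescence.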

Measured: Potency

CCCC(C)=O
inactive: [1] | [2] | [3] | [4] | [5] | [6] | [7] | [8] | [9] | [10] | [11] | [12] | [13] | [14] | [15] | [16] | [17] | [18]

FC(F)(F)c1ccc(Cl)c(Cl)c1
inactive: [1] | [2] | [3] | [4] | [5] | [6] | [7] | [8] | [9] | [10] | [11] | [12] | [13] | [14] | [15] | [19] | [16] | [17] | [18]

COc1ccc(Nc2ccccc2)c(C)c1
inactive: [1] | [20] | [2] | [3] | [4] | [6] | [7] | [8] | [10] | [11] | [12] | [13] | [14] | [17] | [18]

C[C@H]1C[C@H]2[C@@H]3CCC4=CC(=O)C=C[C@]4(C)[C@@]3(F)[C@@H](O)C[C@]2(C)[C@@]1(O)C(=O)CO
inactive: [1] | [2] | [3] | [4] | [5] | [6] | [7] | [8] | [10] | [11] | [12] | [13] | [14] | [15]

CN(C)CCC(c1ccc(Cl)cc1)c1ccccn1 (centres undefined)
inactive: [1] | [2] | [3] | [4] | [6] | [7] | [8] | [9] | [10] | [11] | [12] | [13] | [14] | [15] | [19] | [16] | [17] | [18]

OCCOCCN1CCN(C2=Nc3ccccc3Sc3ccccc32)CC1
inactive: [1] | [2] | [3] | [4] | [6] | [7] | [8] | [10] | [11] | [12] | [13] | [14] | [15] | [19] | [16]

CN(C)CCC(c1ccccc1)c1ccccn1 (centres undefined)
inactive: [1] | [2] | [3] | [4] | [6] | [7] | [8] | [9] | [10] | [11] | [12] | [13] | [14] | [15] | [19] | [17] | [18]

CSCCC=O
inactive: [1] | [2] | [3] | [4] | [5] | [6] | [7] | [8] | [9] | [10] | [11] | [12] | [13] | [14] | [19] | [16] | [17] | [18]

CCC(O)OC(O)CC (centres undefined)
inactive: [1] | [2] | [3] | [4] | [5] | [6] | [7] | [8] | [10] | [11] | [12] | [13] | [14] | [15] | [19] | [16] | [17] | [18]

O=c1[nH]c(=O)n([C@H]2CCCO2)cc1F
inactive: [1] | [2] | [3] | [4] | [6] | [7] | [8] | [9] | [10] | [11] | [12] | [13] | [14] | [19] | [16]

C=CCNC(N)=S
inactive: [1] | [2] | [3] | [4] | [6] | [7] | [8] | [9] | [10] | [11] | [12] | [13] | [14] | [15] | [19] | [16]

C=C(C)C(=O)O[C@H]1C[C@@H]2CC[C@@]1(C)C2(C)C
inactive: [1] | [2] | [3] | [4] | [6] | [7] | [8] | [10] | [11] | [12] | [13] | [14] | [19] | [16]

CC(=O)CC(=O)Nc1ccccc1
inactive: [20] | [2] | [3] | [4] | [6] | [7] | [8] | [9] | [10] | [11] | [12] | [13] | [14] | [15] | [16] | [17] | [18]

CCCCC(CC)COC(=O)CCCCC(=O)OCC(CC)CCCC (centres undefined)
inactive: [1] | [2] | [4] | [6] | [7] | [8] | [9] | [10] | [11] | [12] | [13] | [14] | [15] | [16] | [17] | [18]

CCc1ccc(CCOc2ccc(CC3SC(=O)NC3=O)cc2)nc1 (centres undefined)
inactive: [2] | [3] | [4] | [6] | [7] | [8] | [9] | [10] | [11] | [12] | [13] | [14] | [15] | [16] | [17]

OCC(CO)(CBr)CBr
inactive: [20] | [2] | [3] | [4] | [5] | [6] | [7] | [8] | [10] | [11] | [12] | [13] | [14] | [15] | [19] | [16] | [17] | [18]

CCN(CC)c1ccc(C(=O)c2ccccc2C(=O)O)c(O)c1
inactive: [2] | [3] | [4] | [6] | [7] | [8] | [10] | [11] | [12] | [13] | [14] | [15] | [19] | [16] | [17] | [18]
